Calls of active or inactive are those of the source. Unless noted, how the calls were made is not given here.
How the values were obtained:
[1] = tested on: XIP peptide (Xip251-270) binding; experiment: XIP fragment 251-270 binding compounds – biochemical, small-molecule microarray, fluorescence 635/667 nm, 0.1 µg/mL protein, primary screen (AID 1182); conditions: fluorescent protein binding, 635 nm, higher = more signal, called active from +8 up or from −8 down
[2] = tested on: XIP peptide (Xip251-270); experiment: compounds binding XIP fragment 251-270 – biochemical, small-molecule microarray, fluorescence 635/667 nm, 0.5 µg/mL protein, primary screen (AID 1183); conditions: fluorescence 635 nm, higher = more signal
[3] = blood-stage malaria parasite viability loss – strain 3D7, DAPI fluorescence, 100 nL, primary screen (AID 1184);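 further: parasites grown inside human red blood cells in medium with human serum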; conditions: P. falciparum 3D7 growth, 3 d, higher = more signal
[4] = molecular target: Homeobox protein Hox-A13 (Mus musculus) (UniProt Q62424); experiment: disruptors of Hoxa13 oligonucleotide interaction – biochemical, fluorescence polarization, labeled oligonucleotide, primary screen (AID 1185); conditions: Hoxa13:DNA binding, 15 min, higher = more signal, called active from +8 up or from −8 down
[5] = blockers of DNA damage checkpoint Chk1 activation – imaging, HeLa, hydroxyurea, phospho-Chk1 antibody, percent positive cells, primary screen (AID 1186); conditions: hydroxyurea-induced phospho-Chk1 immunofluorescence imaging, higher = more signal
[6] = blockers of DNA damage checkpoint Chk1 activation – imaging, HeLa, hydroxyurea, phospho-Chk1 nuclear intensity, primary screen (AID 1187); conditions: hydroxyurea-induced phospho-Chk1 immunofluorescence imaging, higher = more signal

Chain of Homeobox protein Hox-A13 (Mus musculus) (Q62424 whole entry, looked up): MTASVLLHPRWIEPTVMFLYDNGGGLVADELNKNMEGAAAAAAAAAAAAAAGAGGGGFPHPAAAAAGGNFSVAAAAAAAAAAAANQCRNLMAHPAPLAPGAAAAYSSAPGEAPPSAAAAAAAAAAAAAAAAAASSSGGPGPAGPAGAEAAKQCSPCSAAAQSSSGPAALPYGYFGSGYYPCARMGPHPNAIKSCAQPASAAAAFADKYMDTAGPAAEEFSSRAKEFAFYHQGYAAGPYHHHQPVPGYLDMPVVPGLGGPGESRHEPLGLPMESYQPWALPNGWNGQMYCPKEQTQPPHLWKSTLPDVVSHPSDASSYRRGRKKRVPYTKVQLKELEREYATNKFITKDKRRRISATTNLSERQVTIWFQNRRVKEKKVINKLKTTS

| SMILES | composite z-score [1] | composite z-score [2] | z-score [3] | z-score [4] | z-score [5] | z-score [6] |
| --- | --- | --- | --- | --- | --- | --- |
| COC(=O)[C@@]1(Cc2ccc(F)cc2)[C@H]2c3cc(C(=O)N4CCCC4)n(Cc4cc(F)cc5c4OCOC5)c3C[C@H]2CN1C(=O)c1ccccc1 | 0.602 (inactive) | 0.53 | -1.6 | -4.07 (inactive) | -0.142 (inactive) | -0.121 (inactive) |
| O=C1O[C@H](c2ccccc2)[C@H](c2ccccc2)N2[C@H]1[C@@H](C(=O)N1CCN(c3ncccn3)CC1)[C@]1(C(=O)Nc3ccc(C#CCCO)cc31)[C@H]2c1ccc(O)cc1 | -0.224 (inactive) | 0.726 | -0.707 | -2.81 (inactive) | -0.114 (inactive) | -0.212 (inactive) |
| CC(=O)OCC1C2CC[C@H]3C(OCc4ccc(F)cc4C(F)(F)F)OC[C@]4(C)[C@H]3C2=C(CN4C(=O)OC(C)(C)C)[C@H](C)C1COC(C)=O (some centres not stated) | -0.07 (inactive) | 0.653 | -1.22 | -3.13 (inactive) | 0.657 (inactive) | 0.833 (inactive) |
| CC(C)c1nc2cc(Br)ccc2c(=O)o1 | 0.697 (inactive) | 0.355 | -0.795 | -0.27 (inactive) | -0.0165 (inactive) | 0.0785 (inactive) |
| COc1ccc(C#Cc2ccc3c(c2)[C@]2(C(=O)N3)[C@H](C(=O)O)[C@H]3C(=O)O[C@H](c4ccccc4)[C@H](c4ccccc4)N3[C@@H]2c2ccccc2OCCO)cc1 | 1.89 (inactive) | 0.833 | -2.15 | -3 (inactive) | 0.135 (inactive) | 0.175 (inactive) |
| C=C(CCCC)/C(=C/C[C@H](OC(=O)c1ccncc1)c1ccccc1OCCO)c1cc(C(=O)OC)ccc1OC | 0.578 (inactive) | 0.0792 | -3.07 | -4.22 (inactive) | -1.15 (inactive) | -0.733 (inactive) |
| [N-]=[N+]=Nc1ccccc1C[C@@]1(C(=O)NCC(O)CO)N=C(c2ccc(OCCCO)cc2)O[C@@H]1c1ccccc1 (some centres not stated) | 0.105 (inactive) | 0.75 | -1.45 | -5.72 (inactive) | -0.416 (inactive) | -0.145 (inactive) |
| C=C(COC)/C(=C/C[C@H](OC(C)=O)c1ccccc1OCCO)c1cc(C(=O)OC)ccc1OC | 0.117 (inactive) | 0.788 | -2.75 | -4.27 (inactive) | -1.15 (inactive) | -1.14 (inactive) |
| COc1ccc([Si](C)(C)[C@@H]2[C@@H](CC(=O)N3CCC[C@H]3CO)O[C@]3(C(=O)N(Cc4cccc(N5CCCCC5=O)c4)c4ccccc43)[C@H]2C)cc1 | 2.84 (inactive) | 0.799 | -1.26 | -2.93 (inactive) | -0.515 (inactive) | 0.336 (inactive) |
| COC(=O)[C@H](Cc1ccc(O)cc1)N[C@@H](/C=C/C1CC1)[C@H](O)Cc1ccccc1 | -0.364 (inactive) | -0.0324 | 1.55 | -5.14 (inactive) | 0.412 (inactive) | 0.0577 (inactive) |
| CC(C)C[C@@H]1NC(=O)[C@@]23C(=O)N[C@@H](Cc4ccccc4)C2[C@H](C)[C@@]2(C)O[C@H]2C3/C=C/C/C=C\CNC(=O)CNC1=O (some centres not stated) | 0.533 (inactive) | 0.58 | -0.59 | -5.87 (inactive) | 0.312 (inactive) | -0.0422 (inactive) |
| O=C(NCc1ccc(F)cc1)[C@H]1C[C@H]2C(=O)N3CCC[C@H]3C(=O)N2[C@H]1c1ccc(O)cc1 | -0.0173 (inactive) | 0.702 | -1.21 | 1.55 (inactive) | -0.717 (inactive) | -0.415 (inactive) |
| CC(C)(C)OC(=O)CC[C@]1(C(=O)NCC(O)CO)N=C(c2ccc(OCCCO)cc2)O[C@H]1c1ccccc1N=[N+]=[N-] (some centres not stated) | 3.52 (inactive) | 0.811 | -1.45 | -4.51 (inactive) | 0.0505 (inactive) | 0.259 (inactive) |
| C=C(CCCC)C(=O)CC[C@@H](OC(=O)c1ccccc1-c1ccccc1C(=O)O)c1ccccc1OCCO | 0.721 (inactive) | 0.145 | -2.92 | -6.26 (inactive) | 0.779 (inactive) | 1.38 (inactive) |
| COC(=O)C[C@H]1O[C@@]2(C[C@@H]1[Si](C)(C)C)C(=O)N(C)c1ccccc12 | -0.227 (inactive) | -0.186 | 0.357 | -0.91 (inactive) | -0.597 (inactive) | -0.0422 (inactive) |
| COc1ccc([Si](C)(C)[C@H]2[C@H](CC(=O)N3CCC[C@H]3CO)O[C@@]3(C(=O)N(Cc4ccc(N5CCCCC5=O)cc4)c4ccccc43)[C@@H]2C)cc1 | 0.214 (inactive) | 0.753 | -1.64 | -4.85 (inactive) | 0.268 (inactive) | 0.241 (inactive) |
| COC(=O)C(CC#Cc1ccc2c(c1)[C@]1(C(=O)N2)[C@H](c2ccc(OCCO)cc2)N2[C@H](c3ccccc3)[C@H](c3ccccc3)OC(=O)[C@H]2[C@@H]1C(=O)N1CCCCCCC1)C(=O)OC | 2.15 (inactive) | 0.812 | -2.24 | -14.6 (active) | -0.224 (inactive) | -0.197 (inactive) |
| CC(C)C[C@@H]1NC(=O)[C@@H]2C[C@H](C(=O)NCCCCCCNC(=O)CS)[C@H](c3cccc(OCCO)c3)N2C1=O | 1.63 (inactive) | 0.839 | -0.0654 | -3.13 (inactive) | -0.517 (inactive) | -0.358 (inactive) |
| C=CCC(OC(C)=O)[C@@H]1[C@@H](N(Cc2cc3ccccc3o2)C(=O)Cc2ccc(OC)cc2)c2cc(OCCCO)ccc2N1C(=O)c1ccc2ccccc2n1 (some centres not stated) | -0.206 (inactive) | -0.454 | -2.17 | -2.1 (inactive) | 0.16 (inactive) | 0.158 (inactive) |
| COC(=O)[C@@]1(Cc2ccccc2)[C@H]2c3cc(C(=O)N(C)C)n(CCO)c3C[C@H]2CN1C(=O)c1ccccc1 | 1.42 (inactive) | 0.182 | 1.1 | -3.87 (inactive) | 0.736 (inactive) | 0.491 (inactive) |
| COC(=O)[C@@]1(Cc2ccc(OC)cc2)[C@H]2c3cc(C(=O)N4CCCC4)n(CCn4cc([N+](=O)[O-])nc4C)c3C[C@H]2CN1C(=O)c1ccccc1 | 1.13 (inactive) | 0.359 | -1.73 | -2.67 (inactive) | 1.65 (inactive) | 1.22 (inactive) |
| C=C(COC)/C(=C/C[C@@H](OC(C)=O)c1ccccc1OCCO)c1cnc2ccccc2c1 | 0.534 (inactive) | 0.69 | -2.92 | -5.76 (inactive) | -0.5 (inactive) | -0.376 (inactive) |
| COc1ccc([Si](C)(C)[C@@H]2[C@@H](CC(=O)N3Cc4ccccc4C[C@H]3CO)O[C@]3(C(=O)N(Cc4cccc(N5CCOC5=O)c4)c4ccccc43)[C@H]2C)cc1 | 0.0848 (inactive) | 0.672 | -2.83 | -2.49 (inactive) | -0.34 (inactive) | -0.695 (inactive) |
| COCCn1c(C(=O)N(C)C)cc2c1C[C@H]1CN(C(=O)c3ccccc3)[C@@](Cc3ccc(OC)cc3)(C(=O)OC)[C@@H]21 | 0.116 (inactive) | 0.435 | -1.45 | -3.91 (inactive) | 0.688 (inactive) | 0.542 (inactive) |
| C=C(C)[C@@H]1CC=C(C(O)C2C=CC3C(=O)N(c4ccccc4)C(=O)C3N2Nc2ccc([N+](=O)[O-])cc2)CC1 (some centres not stated) | 0.26 (inactive) | -0.0122 | -1.26 | -1.49 (inactive) | 0.248 (inactive) | 0.0235 (inactive) |
| CC(C)[Si](C#CCCc1ccccc1)(O[C@H](c1ccccc1)c1cn(Cc2ccccc2)nn1)C(C)C | -0.0657 (inactive) | 0.574 | -0.374 | -1.64 (inactive) | -1.18 (inactive) | -1.16 (inactive) |
| CC1CC/C=C\[C@H]2OC34C=CCN(c5ccc(Cl)cc5)C(=O)[C@H]3N(CCCCCCO)C(=O)[C@]4(C)C2C(=O)O1 (some centres not stated) | 0.675 (inactive) | 0.265 | 0.955 | -5.35 (inactive) | -0.517 (inactive) | -0.187 (inactive) |

— PubChem BioAssay
